Laboratory results from PubChem BioAssay.
For part of these data: Entries with a potency or affinity are not part of this list. Some of the results follow. Calls of active or inactive are those of the source.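 Rule for the calls, unless noted: active = primary screen activator hit with a dose response curve and TRPC4 channel activation at any tested dose; inactive = no activation, no dose response, or not a primary hit.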

Legend:
[1] = system: TRPC4 beta (transient receptor potential cation channel C4), mouse; assay: TRPC4 cation channel opening, retest – cell-based, Fluo4 calcium, HEK293 TRPC4beta/mu-opioid, duplicates, 10 µM, confirmation (AID 2426;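 active = fluorescence ratio normalized to control raised more than 50% in primary screen plus both repeat runs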); details: Fluo4 calcium fluorescence, at 10 µM; active compounds read high
[2] = system: transient receptor potential cation channel C4 beta (TRPC4), mouse; assay: TRPC4 cation channel opening, second retest – cell-based, second round, Fluo4, HEK293 TRPC4beta/mu-opioid, 1 µM, confirmation (AID 2461;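 active = primary screen active and over 50% activation in each of two duplicate runs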); details: Fluo4 calcium fluorescence, at 1 µM; active compounds read high
[3] = system: TRPC4 (transient receptor potential cation channel C4 beta), mouse; assay: potentiation of DAMGO EC20 TRPC4 response – cell-based, second round, Fluo-4, HEK293 TRPC4beta/mu-opioid, 1 µM, confirmation (AID 2554;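 active = primary screen hit whose fluorescence ratio, in both repeats, exceeds the weak agonist control mean by 3 SD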); details: DAMGO EC20, Fluo-4 calcium flux, at 1 µM; active compounds read high
[4] = system: TRPC4 beta (transient receptor potential cation channel C4), mouse; assay: potentiation of DAMGO EC20 TRPC4 response – cell-based, Fluo-4, HEK293 TRPC4beta/mu-opioid, confirmation (AID 2555;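 active = primary screen hit whose calcium fluorescence ratio, in both repeats, exceeds the weak agonist control mean by 3 SD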); details: DAMGO EC20, Fluo-4 calcium flux, at 10 µM; active compounds read high
[5] = biological target: Short transient receptor potential channel 4 (Mus musculus) (UniProt Q9QUQ5); assay: blockers of DAMGO-evoked TRPC4 calcium flux – cell-based, Fluo4, HEK293 TRPC4beta/mu-opioid, confirmation (AID 2636;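 active = calcium signal cut by more than 3 SD below the full-agonist control yet still positive, in both repeats and the earlier primary screen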); details: at 10 µM; active compounds read high
[6] = biological target: Short transient receptor potential channel 4 (Mus musculus) (UniProt Q9QUQ5); assay: blockers of DAMGO-evoked TRPC4 calcium flux – cell-based, second round, Fluo4, HEK293 TRPC4beta/mu-opioid, 1 µM, confirmation (AID 2637;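 active = calcium signal ratio cut to more than 3 SD under the fully stimulated control mean yet still positive, in both repeats and the primary screen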); details: at 1 µM; active compounds read high
[7] = biological target: Short transient receptor potential channel 4 (Mus musculus) (UniProt Q9QUQ5); assay: calcium entry via TRPC4 opening agents – cell-based, HEK293 TRPC4/mu-opioid, Fluo-4 calcium, dose response (AID 434937)
[8] = biological target: Short transient receptor potential channel 4 (Mus musculus) (UniProt Q9QUQ5); assay: potentiation of DAMGO-evoked TRPC4 calcium signal – cell-based, HEK293 TRPC4/mu-opioid, Fluo-4 calcium, EC20 DAMGO, dose response (AID 434941;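 active = earlier screen potentiator hit that boosts the TRPC4 ion channel at some dose, with a dose response; inactive = no potentiation, no dose response, or not a prior hit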;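 note: calcium entry triggered by an EC20 dose of DAMGO at the co-expressed mu-opioid receptor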)
[9] = biological target: Short transient receptor potential channel 4 (Mus musculus) (UniProt Q9QUQ5); assay: block of DAMGO-driven TRPC4 calcium entry – cell-based, HEK293 TRPC4/mu-opioid, Fluo-4 calcium, dose response (AID 434942;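 active = primary screen inhibitor hit that blocks the TRPC4 channel at some tested dose, yielding a dose curve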)
[10] = biological target: Short transient receptor potential channel 6 (Mus musculus) (UniProt Q61143); assay: TRPC6 blockade by TRPC4 inhibitor hits – cell-based, HEK293, membrane potential dye, duplicate, selectivity assay for TRPC4 inhibitor project, confirmation (AID 434948;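 active = active in primary screen and both duplicates, each dropping signal beyond three positive-control SD with fluorescence still positive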); details: HEK293 TRPC6, membrane potential dye fluorescence, at 10 µM, stimulated with maximal-effect acetylcholine; active compounds read high
[11] = biological target: Short transient receptor potential channel 6 (Mus musculus) (UniProt Q61143); assay: TRPC6 opening by TRPC4 activator hits – cell-based, HEK293, membrane potential dye, duplicate, selectivity assay for TRPC4 activator project, confirmation (AID 434950;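 active = membrane potential signal rise above negative control mean plus 3 SD in both duplicates, also active in the earlier TRPC4 screen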;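 for activation: 0% = buffer only wells and 100% = acetylcholine maximal-effect wells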); details: HEK293 TRPC6, membrane potential fluorescence, at 10 µM; activation: active compounds read high; outcome: activation
[12] = biological target: Short transient receptor potential channel 6 (Mus musculus) (UniProt Q61143); assay: positive modulators of mouse TRPC6 channel – HEK293 cells, membrane potential dye, duplicate, selectivity assay for TRPC4 potentiator project, confirmation (AID 434952;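 active = compound raising the membrane signal above positive-control mean plus 3 SD in both repeats, and a primary screen hit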); details: HEK293 TRPC6, membrane potential dye fluorescence, at 10 µM, maximal acetylcholine added after compound; active compounds read high
[13] = biological target: Short transient receptor potential channel 4 (Mus musculus) (UniProt Q9QUQ5); assay: calcium flux activators in TRPC4/5HT1a cells, counter-screen for TRPC4 activator project, cell-based, second counter screen, HEK293 TRPC4/5HT1a, Fluo-4 (AID 434977;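 active = calcium signal rise above buffer-control mean plus 5 SD in both duplicates, and also a hit in the primary screen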;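 for activation: plate controls were assay buffer for no effect and maximal serotonin response for full effect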); details: Fluo-4 calcium flux, at 10 µM; active compounds read high
[14] = serotonin-gated TRPC4 signal block – cell-based, second counter screen, HEK293 TRPC4/5HT1a, Fluo-4, counter-screen for TRPC4 inhibitor project, confirmation (AID 434978;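 active = primary screen active whose calcium signal fell more than 3 SD beyond the full-serotonin control mean in both duplicate plates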;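 for outcome: serotonin given first at submaximal then at maximal dose after compound preincubation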); details: Fluo-4 calcium flux, at 10 µM, serotonin added to trigger calcium flux; active compounds read high
[15] = system: TRPC4 (mouse), co-expressed with 5HT1a in HEK293; assay: enhancement of serotonin-evoked TRPC4 response – cell-based, second counter screen, HEK293 TRPC4/5HT1a, Fluo-4, counter-screen for TRPC4 potentiator project, confirmation (AID 434979;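 active = signal rise over 3 SD above mean of control wells given weak agonist, in both repeats and first screen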); details: Fluo-4 calcium flux, at 10 µM, serotonin added at its EC20 dose; active compounds read high
[16] = nonspecific calcium rise without TRPC4 – cell-based, HEK293 mu-opioid receptor line, counter-screen for TRPC4 activator project, confirmation (AID 449723;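 active = hit in primary screen, with calcium signal over 5 SD above buffer well mean in both duplicates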;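 note: counter screen cells carry the mu-opioid receptor alone and lack TRPC4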); details: HEK293 mu-opioid cells, Fluo-4 calcium fluorescence, at 10 µM; active compounds read high
[17] = nonspecific potentiation of DAMGO calcium response – cell-based, HEK293 mu-opioid receptor line, counter-screen for TRPC4 allosteric potentiator project, confirmation (AID 449724;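 active = calcium signal rise more than 3 SD above the low-dose agonist control mean, in both duplicate plates and the primary screen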); details: HEK293 mu-opioid receptor cells, Fluo-4 calcium flux, at 10 µM, compound added before EC20 DAMGO stimulus; active compounds read high
[18] = parental CHO-K1 cell activation, no KCNQ2 – FluxOR thallium flux, duplicate, counter-screen for KCNQ2 potentiator project, confirmation (AID 2282;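 active = signal rise of at least 3 SD above the untreated control mean, in both duplicate wells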;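 note: counter screen of KCNQ2 potentiator hits so any rise reflects channel-independent effects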); details: parental CHO-K1 cells, FluxOR thallium flux fluorescence; at 10 µM; active compounds read high; zero = vehicle mean+3SD, 100% = vehicle-minus-blank window
[19] = biological target: Potassium voltage-gated channel subfamily KQT member 1 (Homo sapiens) (UniProt P51787); assay: KCNQ1 activation in stable CHO cells – cell-based, FluxOR thallium flux, selectivity assay for KCNQ2 potentiator project, confirmation (AID 2283;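 active = fluorescence ratio rise of at least 3 SD of vehicle wells above their mean, in both replicate wells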;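 note: 0% = vehicle mean plus 3 SD and 100% = vehicle minus unstimulated blank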); details: FluxOR thallium flux fluorescence, at 10 µM, active compounds read high, beyond 3SD, as % of vehicle-control signal
[20] = biological target: Potassium voltage-gated channel subfamily KQT member 2 (Rattus norvegicus) (UniProt O88943); assay: KCNQ2 potassium channel activity enhancers – cell-based, CHO, FluxOR thallium flux, duplicate, confirmation (AID 2287;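 active = fluorescence ratio rising 3 SD or more over the vehicle control mean in both replicates, plus primary screen hit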;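 note: peak minus minimum thallium fluorescence divided by baseline after K/Tl stimulus; 0% = vehicle mean plus 3 SD and 100% = vehicle minus unstimulated blank difference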); details: CHO-KCNQ2 cells, FluxOR thallium flux fluorescence; at 10 µM; active compounds read high
Potassium voltage-gated channel subfamily KQT member 2 (Rattus norvegicus), sequence (O88943 whole entry, looked up): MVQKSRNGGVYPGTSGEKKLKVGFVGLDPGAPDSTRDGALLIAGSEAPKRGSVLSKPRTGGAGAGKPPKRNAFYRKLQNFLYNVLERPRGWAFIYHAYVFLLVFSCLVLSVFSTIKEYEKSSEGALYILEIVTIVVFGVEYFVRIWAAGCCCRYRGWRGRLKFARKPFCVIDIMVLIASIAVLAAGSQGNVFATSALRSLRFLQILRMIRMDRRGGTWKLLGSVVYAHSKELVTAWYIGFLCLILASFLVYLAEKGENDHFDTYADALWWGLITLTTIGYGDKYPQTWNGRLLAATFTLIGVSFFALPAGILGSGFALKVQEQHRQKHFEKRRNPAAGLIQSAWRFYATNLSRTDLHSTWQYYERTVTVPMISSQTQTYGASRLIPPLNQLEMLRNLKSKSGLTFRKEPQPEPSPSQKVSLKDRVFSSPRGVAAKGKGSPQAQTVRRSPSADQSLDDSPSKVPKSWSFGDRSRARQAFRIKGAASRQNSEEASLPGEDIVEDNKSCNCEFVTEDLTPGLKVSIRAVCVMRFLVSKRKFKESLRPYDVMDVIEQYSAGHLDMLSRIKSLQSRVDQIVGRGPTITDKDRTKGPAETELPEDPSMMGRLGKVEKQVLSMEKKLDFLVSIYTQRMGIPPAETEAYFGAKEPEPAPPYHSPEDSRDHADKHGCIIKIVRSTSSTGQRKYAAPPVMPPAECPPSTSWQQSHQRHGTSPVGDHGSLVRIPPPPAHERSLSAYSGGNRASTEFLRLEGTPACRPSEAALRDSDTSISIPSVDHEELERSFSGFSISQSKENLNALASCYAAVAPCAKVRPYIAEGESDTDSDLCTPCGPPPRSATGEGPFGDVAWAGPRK

Short transient receptor potential channel 6 (Mus musculus), sequence (Q61143 whole entry, looked up): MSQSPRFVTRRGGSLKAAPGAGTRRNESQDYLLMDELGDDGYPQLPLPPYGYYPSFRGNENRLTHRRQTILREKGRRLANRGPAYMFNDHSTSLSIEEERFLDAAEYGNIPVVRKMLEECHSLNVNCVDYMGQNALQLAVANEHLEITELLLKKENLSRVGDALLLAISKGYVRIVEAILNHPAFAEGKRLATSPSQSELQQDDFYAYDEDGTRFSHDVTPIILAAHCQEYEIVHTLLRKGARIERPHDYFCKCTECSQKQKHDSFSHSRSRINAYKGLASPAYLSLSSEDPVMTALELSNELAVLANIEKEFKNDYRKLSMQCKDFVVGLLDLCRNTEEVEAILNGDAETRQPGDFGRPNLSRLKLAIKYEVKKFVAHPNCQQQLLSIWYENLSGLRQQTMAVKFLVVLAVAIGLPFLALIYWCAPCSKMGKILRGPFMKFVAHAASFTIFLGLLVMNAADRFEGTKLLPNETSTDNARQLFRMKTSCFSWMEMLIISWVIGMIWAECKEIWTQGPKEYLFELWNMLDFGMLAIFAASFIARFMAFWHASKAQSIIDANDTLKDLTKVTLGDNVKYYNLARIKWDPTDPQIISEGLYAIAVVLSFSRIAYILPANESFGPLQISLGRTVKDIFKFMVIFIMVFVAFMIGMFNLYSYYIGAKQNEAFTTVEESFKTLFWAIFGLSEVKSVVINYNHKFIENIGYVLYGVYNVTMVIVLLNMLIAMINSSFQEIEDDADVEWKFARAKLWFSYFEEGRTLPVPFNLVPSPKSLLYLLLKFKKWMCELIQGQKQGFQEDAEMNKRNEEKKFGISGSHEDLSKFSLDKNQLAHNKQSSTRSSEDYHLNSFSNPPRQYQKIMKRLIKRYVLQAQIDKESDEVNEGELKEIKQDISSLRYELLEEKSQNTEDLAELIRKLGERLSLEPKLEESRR
Short transient receptor potential channel 4 (Mus musculus), sequence (Q9QUQ5 whole entry, looked up): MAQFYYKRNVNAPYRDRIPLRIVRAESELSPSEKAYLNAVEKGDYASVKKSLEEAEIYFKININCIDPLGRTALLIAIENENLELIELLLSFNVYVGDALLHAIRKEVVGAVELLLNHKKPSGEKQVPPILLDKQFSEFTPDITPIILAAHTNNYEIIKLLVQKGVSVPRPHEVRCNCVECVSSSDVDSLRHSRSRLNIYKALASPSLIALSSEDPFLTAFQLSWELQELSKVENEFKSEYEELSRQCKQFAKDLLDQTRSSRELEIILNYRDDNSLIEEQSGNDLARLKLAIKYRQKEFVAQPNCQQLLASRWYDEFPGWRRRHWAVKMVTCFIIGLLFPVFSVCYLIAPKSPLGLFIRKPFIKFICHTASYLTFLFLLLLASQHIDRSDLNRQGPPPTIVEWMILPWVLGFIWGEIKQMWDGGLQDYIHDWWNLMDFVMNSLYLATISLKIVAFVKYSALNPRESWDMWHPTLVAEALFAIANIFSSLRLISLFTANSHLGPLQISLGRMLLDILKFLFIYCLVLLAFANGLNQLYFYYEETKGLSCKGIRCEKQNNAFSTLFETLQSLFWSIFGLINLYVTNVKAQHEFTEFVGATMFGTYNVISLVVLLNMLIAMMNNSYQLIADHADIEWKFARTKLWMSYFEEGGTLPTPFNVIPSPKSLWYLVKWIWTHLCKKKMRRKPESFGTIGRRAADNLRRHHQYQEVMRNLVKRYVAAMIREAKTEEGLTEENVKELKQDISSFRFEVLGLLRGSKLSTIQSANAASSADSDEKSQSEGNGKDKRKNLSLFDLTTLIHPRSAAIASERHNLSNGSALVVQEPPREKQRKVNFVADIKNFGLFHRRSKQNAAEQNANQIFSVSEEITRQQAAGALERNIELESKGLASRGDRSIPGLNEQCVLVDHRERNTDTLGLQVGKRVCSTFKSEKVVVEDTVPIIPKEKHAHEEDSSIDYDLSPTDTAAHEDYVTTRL
Potassium voltage-gated channel subfamily KQT member 1 (Homo sapiens), sequence (P51787 whole entry, looked up): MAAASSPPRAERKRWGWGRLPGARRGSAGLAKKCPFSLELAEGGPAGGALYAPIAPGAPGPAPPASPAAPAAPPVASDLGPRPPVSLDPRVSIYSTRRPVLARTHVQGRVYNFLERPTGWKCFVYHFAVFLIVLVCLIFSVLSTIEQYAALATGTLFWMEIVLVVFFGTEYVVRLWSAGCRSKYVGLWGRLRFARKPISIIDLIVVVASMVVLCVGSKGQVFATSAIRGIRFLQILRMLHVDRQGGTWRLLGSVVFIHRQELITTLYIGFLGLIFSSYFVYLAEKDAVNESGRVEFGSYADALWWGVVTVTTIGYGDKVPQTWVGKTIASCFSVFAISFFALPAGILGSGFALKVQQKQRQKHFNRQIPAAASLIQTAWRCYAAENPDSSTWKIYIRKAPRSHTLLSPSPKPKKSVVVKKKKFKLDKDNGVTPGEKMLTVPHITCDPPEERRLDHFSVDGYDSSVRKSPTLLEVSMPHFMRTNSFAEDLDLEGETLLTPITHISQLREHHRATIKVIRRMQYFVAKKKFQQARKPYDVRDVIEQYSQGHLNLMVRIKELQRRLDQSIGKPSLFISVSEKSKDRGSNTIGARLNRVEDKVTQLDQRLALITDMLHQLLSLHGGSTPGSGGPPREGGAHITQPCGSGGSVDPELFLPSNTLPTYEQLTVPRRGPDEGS

O=C(C1CCN(S(=O)(=O)c2cccnc2)CC1)N1CCN(c2ccc(Cl)cc2)CC1
active: activation [11] 35.5% | activation [13] 29.8% | inhibition [14] 42.4%
inactive: outcome [1] | outcome [2] | outcome [3] | outcome [4] | outcome [5] | outcome [6] | outcome [7] | outcome [8] | outcome [9] | outcome [10] | outcome [12] | outcome [15] | outcome [16] | outcome [17]

CN1CCN(NC(=O)c2cccc(Br)c2)CC1
inactive: outcome [1] | outcome [2] | outcome [5] | outcome [6] | outcome [7] | outcome [8] | outcome [9] | outcome [10] | outcome [11] | outcome [12] | outcome [13] | outcome [14] | outcome [16] | outcome [17]
active: potentiation [3] 8% | potentiation [4] 18% | potentiation [15] 21.8%

COc1ccc(NC(=O)CCCC2CCCCC2)c(OC)c1
active: potentiation, less the hit threshold [20] 80%
inactive: activity increase over 3SD of controls [18] -19.3% | activation over 3SD threshold [19] -6.1%

Oc1c(Cl)cc(Cl)c(Cl)c1Cc1c(O)c(Cl)cc(Cl)c1Cl
active: activity increase over 3SD of controls [18] 45% | potentiation, less the hit threshold [20] 112%
inactive: activation over 3SD threshold [19] -3.6%

CC1=CC(=O)C(C(C)C)=C/C1=N/OS(=O)(=O)c1ccccc1
active: potentiation [4] 23% | potentiation [15] 64.1%
inactive: outcome [1] | outcome [2] | outcome [3] | outcome [5] | outcome [6] | outcome [7] | outcome [8] | outcome [9] | outcome [10] | outcome [11] | outcome [12] | outcome [13] | outcome [14] | outcome [16] | outcome [17]

CCCCN1C(=O)C(=O)N(CC(=O)Nc2cc(OCC)c(N3CCOCC3)cc2OCC)C1=O
inactive: outcome [1] | outcome [2] | outcome [3] | outcome [4] | outcome [5] | outcome [6] | outcome [7] | outcome [8] | outcome [9] | outcome [10] | outcome [11] | outcome [12] | outcome [13] | outcome [14] | outcome [15] | outcome [16] | outcome [17]

CC1CCC2C(C1)c1sc(=O)[nH]c1SC2(C)C (stereo not drawn)
inactive: outcome [1] | outcome [2] | outcome [3] | outcome [4] | outcome [5] | outcome [6] | outcome [7] | outcome [8] | outcome [9] | outcome [10] | outcome [11] | outcome [12] | outcome [13] | outcome [14] | outcome [15] | outcome [16] | outcome [17]

CC(C)c1ccccc1NC(=S)NN(Cc1ccccc1)c1ccccc1
active: potentiation [4] 10% | potentiation [15] 43.9%
inactive: outcome [1] | outcome [2] | outcome [3] | outcome [5] | outcome [6] | outcome [7] | outcome [8] | outcome [9] | outcome [10] | outcome [11] | outcome [12] | outcome [13] | outcome [14] | outcome [16] | outcome [17]
